Molecules are shown by their SMILES. “And” between values parts separate entries of the source, which are not always exact repeats. Identical values can stand only once. Unmarked numbers belong to inactive results. Results filed as inconclusive are left out. The source made the active and inactive calls. Unless noted, calls follow the shape of the dose curve; as a rule, active = well fitted curve in the direction sought with a large enough effect; inconclusive = small, poorly fitted or top-dose-only effect, or another doubt; inactive = no such curve, though single readings can be large; an effect the other way counts as inactive or inconclusive. Bounds are passed on as bounds.

Here are results for 9 compounds from PubChem BioAssay (NCATS).

Experiment [1] concerns the target Cytochrome P450 1A2 (Homo sapiens) (UniProt P05177). Nature of the experiment: p450-cyp1a2 (AID 410; calls by dose curve; also: potency is read from the fitted curve at half-maximal effect;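 as to activity change, negative = inhibition: -100% = full effect of reference inhibitor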). The essentials:
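Luminescent readout of luciferin formed from Luciferin-ME by human CYP1A2; data normalized against complete inhibition by 57 uM furafylline. Enzyme 20nM, substrate 100uM at Km, 100mM KPO4 buffer, 60 min reaction at room temperature.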

In experiment [2] the target is Glucocorticoid receptor (Homo sapiens) (UniProt P04150). The experiment is described as follows: GR-GFP Redistribution (AID 450;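 active = compounds whose dose series gives a full or clear partial fitted curve of increased nuclear translocation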; also: potency is read from the fitted curve at half-maximal effect). The conditions noted are these: U2OS GR-GFP nuclear translocation, laser cytometry, 2 h.
Experiment [3] shares this target. The experiment is described as follows: GR-EFC Redistribution (AID 451; calls by dose curve; also: potency is read from the fitted curve at half-maximal effect). The conditions noted are these: CHO-K1 GR-EFC translocation, beta-gal luminescence, 2 h. The method in brief:
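CHO-K1 cells stably expressing nuclear-localized β-gal enzyme acceptor and GR fused C-terminally to the enzyme donor fragment; ligand-driven nuclear translocation restores β-gal by complementation. Compounds titrated up to 46 uM final, 2 h at 37 °C; luminescence read.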

The target in experiment [4] is Mitogen-activated protein kinase 10 (Mus musculus) (UniProt Q61831). Nature of the experiment: JNK3 AlphaScreen Assay (AID 530; active = well fitted curve in either direction with a large enough effect, not every such curve was filed as active;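 also: kinase came from lysate of stimulated human HepG2 cells; signal reports phosphorylation of biotinylated GST-cJun 1-79 at Ser73 with 10 µM ATP; % is scaled to controls: 0 for no effect and ±100 for the full control effect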). The essentials: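 Inhibitors reduce antibody binding to phosphorylated biotin-cJun, lowering AlphaScreen luminescence. Lysates from HepG2 cells pre-activated by IL-1beta plus TNF-alpha supplied JNK3; compounds were titrated.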
Experiment [5] addresses 3',5'-cyclic-AMP phosphodiesterase 4B (Homo sapiens) (UniProt Q07343). The experiment is described as follows: qHTS Assay for Inhibitors of PDE-IV (AID 607; active = well fitted activation curve with a large enough effect in the main read-out, with a control signal flat, not every such curve was filed as active; also: % of control where 0% means no effect). The essentials: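 ACTOne HEK293 cells carry a modified cAMP-gated CNG channel and express endogenous PDE4; plated 1000 cells/well, compounds up to 22.9 uM final. Membrane-potential dye fluorescence (ex 535/em 590) was read; parental cells received 10 uM forskolin + 100 uM RO 20-1724.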

Experiment [6] addresses Ubiquitin carboxyl-terminal hydrolase 1 (Homo sapiens) (UniProt O94782). The experiment is described as follows: Inhibitors of USP1/UAF1: Pilot qHTS (AID 504865). Also: nearly all actives have a fitted effect of over 35% in size. Also: potency is read from the fitted curve at half-maximal effect. The essentials:
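Deubiquitinase activity followed as kinetic rhodamine fluorescence release from 150 nM Ub-Rho. 1 nM USP1/UAF1 with compound, after 15 min room-temperature preincubation, in HEPES pH 7.8 buffer containing TCEP, EDTA, BSA and Tween-20.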

Experiment [7] has as its target DNA dC->dU-editing enzyme APOBEC-3G (Homo sapiens) (UniProt Q9HC16). The experiment is described as follows: qHTS for inhibitors of Vif-A3G interactions: Validation (AID 588379). Also: 0% is about no effect. The essentials:
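HeLa cells stably expressing Vif and A3G-eYFP, 700 cells/well, incubated overnight at 37 deg C, then exposed to compound overnight at 37 deg C. Inhibition of Vif-mediated degradation read as increased yellow fluorescence (Ex 488/Em 500-530) by laser-scanning cytometry.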

For experiment [8], the system named is Zika virus NS2B-NS3 protease. The experiment is described as follows: Primary screen GU AMC qHTS for Zika virus inhibitors (AID 1347154). Also: nearly all actives have a fitted effect of over 70% in size. Also: potency is read from the fitted curve at half-maximal effect.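 As to activity change, negative = inhibition: 0% = no-inhibitor control and -100% = no-enzyme control.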 The method in brief: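 Unlinked Zika NS2B hydrophilic domain/NS3 protease domain noncovalent complex (25 nM final) in 10 mM Tris-HCl pH 8.0, 0.01% Tween 20, with AMC peptide substrate. Fluorescence (ex 340, em 450 nm) change over 15 min, room temperature; percent inhibition fitted to 4-parameter Hill equation.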

In experiment [9] the target is Cytochrome P450 3A4 (Homo sapiens) (UniProt P08684). Nature of the experiment: qHTS Assay for Inhibitors and Substrates of Cytochrome P450 3A4 (AID 884). Also: potency is read from the fitted curve at half-maximal effect; nearly all actives have a fitted effect of over 50% in size. The essentials: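 20 nM human CYP3A4 with 25 uM Luciferin-PPXE (at KM) in 200 mM KPO4, preincubated 10 min with compound; NADPH regeneration started a 60 min RT reaction. Luciferin detected by luminescence, normalized to 57 uM ketoconazole as full inhibition.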

The target is the same in experiment [10]. Nature of the experiment: qHTS Assay for Activators of Cytochrome P450 3A4 (AID 885). Also: nearly all actives have a fitted effect of over 65% in size. The method in brief: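 20nM CYP3A4 + 25uM Luciferin-PPXE (=KM), 200mM KPO4; cpd 10 min RT; NADPH regen, 60 min RT; stop w/ detection buffer, 20 min; luminescence. Normalized to 57 uM ketoconazole.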
Experiment [11] is described as follows: AP1 Signaling Pathway (AID 357; active = well fitted curve in either direction with a large enough effect, not every such curve was filed as active;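 also: ME-180 reporter cells stimulated with EGF at its EC50 level; % is scaled to controls: 0 for no effect and ±100 for the full control effect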). The settings on record: ME-180 AP-1-bla reporter, EGF-induced, beta-lactamase ratio, 5 h. The essentials: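 A ratiometric CCF4 readout (405 nm excitation; 460 and 530 nm emission) quantified AP-1-driven beta-lactamase in ME-180 cells after 5 h with compound and EC50 EGF; AC50 values were derived for activators and inhibitors.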

Experiment [12] in a line: Stat Signaling Pathway (AID 446; active = well fitted curve in either direction with a large enough effect, not every such curve was filed as active;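 also: ME-180 cervical cancer cells given 40 pM IL-6 alongside compound; SIE-controlled beta-lactamase reporter measured as 460/530 nm FRET emission ratio; % is scaled to controls: 0 for no effect and ±100 for the full control effect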). The settings on record: ME-180 SIE beta-lactamase reporter, IL-6 stimulated, 5 h. The method in brief: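 ME-180 SIE-bla cells; overnight plating; cpd + IL-6 40 pM, 5 h, 37 C; LiveBLAzer 2.5 h RT; 460/530 nm emission ratio. Normalized to 300 pM IL-6 and 125 nM JAK inhibitor controls.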
Experiment [13] has as its target Guanine nucleotide-binding protein G(i) subunit alpha-1 (Homo sapiens) (UniProt P63096). The experiment is described as follows: qHTS Assay for Inhibitors of RGS12 GoLoco Motif Activity (Green Fluorophore) (AID 879).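 Also: 0% = labeled peptide with Gαi1 and full inhibition = labeled peptide alone without protein; negative values mean loss of peptide binding seen as reduced polarization.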 The method in brief:
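Fluorescence polarization assay: 50 nM Gαi1 with 10 nM FITC-labeled RGS12 GoLoco peptide in 10 mM Tris pH 7.5, 150 mM NaCl, 0.1 mM GDP, 0.05% NP40, 10 min at room temperature with compound.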

In experiment [14] the target is Cytochrome P450 2D6 (Homo sapiens) (UniProt P10635). The experiment is described as follows: qHTS Assay for Inhibitors and Substrates of Cytochrome P450 2D6 (AID 891). Also: nearly all actives have a fitted effect of over 60% in size. Also: potency is read from the fitted curve at half-maximal effect. The essentials: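 Human CYP2D6 (5 nM) with 30 uM Luciferin-ME EGE (at Km) in 100 mM KPO4, compound preincubated 10 min, then NADPH regeneration system for 60 min at room temperature. Luciferin read by luminescence; normalized to 1.43 uM quinidine.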

Experiment [15] concerns the target Cytochrome P450 2C19 (Homo sapiens) (UniProt P33261). The experiment is described as follows: qHTS Assay for Inhibitors and Substrates of Cytochrome P450 2C19 (AID 899). Also: nearly all actives have a fitted effect of over 60% in size. Also: potency is read from the fitted curve at half-maximal effect. The method in brief:
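NADPH-dependent conversion of Luciferin-H EGE (10uM, at KM) by 5nM enzyme in 50mM KPO4, 60 min at 37C following 10 min compound preincubation. Stopped with luciferin detection buffer; luminescence read after 20 min.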

For experiment [16], the target named is Pyruvate kinase (Leishmania mexicana) (UniProt Q27686). The experiment is described as follows: qHTS Validation Assay for Inhibitors of Leishmania Mexicana Pyruvate Kinase (AID 945).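 Also: 0% = DMSO only neutral control wells.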 The essentials:
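LmPYK E451W 0.2 nM; 0.5 mM PEP, 0.1 mM ADP, 7 mM MgCl2, 50 mM KCl, imidazole pH 7.2, 0.01% Tween 20, 0.05% BSA; 1 h RT; PKLight luminescence; DMSO-normalized.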

The target in experiment [17] is Cytochrome P450 2C9 (Homo sapiens) (UniProt P11712). The experiment is described as follows: qHTS Assay for Inhibitors and Substrates of Cytochrome P450 2C9 (AID 883). Also: % is scaled to controls: 0 for no effect and ±100 for the full control effect; nearly all actives have a fitted effect of over 60% in size. The essentials:
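A luminogenic readout tracked human CYP2C9 (10nM) converting deoxyluciferin (100uM, at KM) in 25mM KPO4 during 60 min at 37C with regenerated NADPH. Values normalized to 57uM sulphaphenazole as complete inhibition.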

A short description of experiment [18]: NFAT Signaling Pathway (AID 444; active = well fitted curve in either direction with a large enough effect, not every such curve was filed as active;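 also: carbachol stimulus at about its EC50 of 1 µM final; % is scaled to controls: 0 for no effect and ±100 for the full control effect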). The conditions noted are these: Jurkat NFAT-bla M1, carbachol, beta-lactamase ratio, 5 h. The essentials:
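Jurkat cells carrying an NFAT-driven β-lactamase reporter and co-transfected muscarinic M1 receptor were treated with compound plus carbachol (1 uM final, an EC50 level) for 5 h at 37 °C. CCF4 loading followed for 1 h at RT; 460/530 nm ratio gave %activity.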

Guanine nucleotide-binding protein G(i) subunit alpha-1 (Homo sapiens), sequence (P63096 whole entry, looked up): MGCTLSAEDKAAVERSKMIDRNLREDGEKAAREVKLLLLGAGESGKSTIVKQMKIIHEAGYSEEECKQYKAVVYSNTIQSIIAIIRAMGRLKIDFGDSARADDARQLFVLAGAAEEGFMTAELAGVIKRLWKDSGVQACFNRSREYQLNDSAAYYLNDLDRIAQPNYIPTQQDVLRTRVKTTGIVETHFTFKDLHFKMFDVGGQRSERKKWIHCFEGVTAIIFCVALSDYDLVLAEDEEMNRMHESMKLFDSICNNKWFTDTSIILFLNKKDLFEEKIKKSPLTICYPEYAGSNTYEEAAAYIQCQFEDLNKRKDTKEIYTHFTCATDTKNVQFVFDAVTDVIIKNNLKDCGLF
Cytochrome P450 2C19 (Homo sapiens), sequence (P33261 whole entry, looked up): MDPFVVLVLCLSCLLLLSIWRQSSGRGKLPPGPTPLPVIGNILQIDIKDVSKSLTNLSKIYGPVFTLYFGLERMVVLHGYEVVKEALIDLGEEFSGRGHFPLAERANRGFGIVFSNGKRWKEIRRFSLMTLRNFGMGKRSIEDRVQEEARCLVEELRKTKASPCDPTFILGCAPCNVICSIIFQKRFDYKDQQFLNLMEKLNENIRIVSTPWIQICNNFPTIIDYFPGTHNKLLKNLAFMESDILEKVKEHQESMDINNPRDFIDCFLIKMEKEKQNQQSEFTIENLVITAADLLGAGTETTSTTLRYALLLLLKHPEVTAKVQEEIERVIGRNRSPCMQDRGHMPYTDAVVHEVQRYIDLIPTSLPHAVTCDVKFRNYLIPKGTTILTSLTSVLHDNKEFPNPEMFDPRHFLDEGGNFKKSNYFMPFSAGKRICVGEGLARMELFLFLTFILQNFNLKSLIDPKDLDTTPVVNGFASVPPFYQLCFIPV
Cytochrome P450 3A4 (Homo sapiens), sequence (P08684 whole entry, looked up): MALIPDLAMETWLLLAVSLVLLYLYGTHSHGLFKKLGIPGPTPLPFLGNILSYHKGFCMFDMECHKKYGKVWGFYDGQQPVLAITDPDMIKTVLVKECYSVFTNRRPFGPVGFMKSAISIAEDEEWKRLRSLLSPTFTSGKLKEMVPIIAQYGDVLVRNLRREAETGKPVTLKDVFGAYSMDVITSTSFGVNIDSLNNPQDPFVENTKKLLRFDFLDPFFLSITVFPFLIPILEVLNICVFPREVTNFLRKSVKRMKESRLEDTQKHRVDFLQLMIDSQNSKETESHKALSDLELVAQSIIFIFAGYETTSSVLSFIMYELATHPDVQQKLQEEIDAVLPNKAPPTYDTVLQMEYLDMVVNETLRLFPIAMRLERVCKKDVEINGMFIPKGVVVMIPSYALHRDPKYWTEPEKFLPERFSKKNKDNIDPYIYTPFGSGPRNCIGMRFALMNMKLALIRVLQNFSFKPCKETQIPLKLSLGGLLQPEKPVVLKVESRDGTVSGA
DNA dC->dU-editing enzyme APOBEC-3G (Homo sapiens), sequence (Q9HC16 whole entry, looked up): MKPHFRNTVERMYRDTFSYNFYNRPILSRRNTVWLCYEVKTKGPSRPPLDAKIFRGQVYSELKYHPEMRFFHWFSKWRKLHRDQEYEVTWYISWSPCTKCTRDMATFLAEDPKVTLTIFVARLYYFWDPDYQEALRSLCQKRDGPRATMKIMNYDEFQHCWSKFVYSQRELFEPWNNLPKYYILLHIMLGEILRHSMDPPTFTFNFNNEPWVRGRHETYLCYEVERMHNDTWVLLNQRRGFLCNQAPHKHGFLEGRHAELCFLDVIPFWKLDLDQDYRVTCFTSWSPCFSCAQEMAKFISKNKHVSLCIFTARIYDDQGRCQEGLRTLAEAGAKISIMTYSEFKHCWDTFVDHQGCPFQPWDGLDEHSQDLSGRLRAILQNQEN
Cytochrome P450 2C9 (Homo sapiens), sequence (P11712 whole entry, looked up): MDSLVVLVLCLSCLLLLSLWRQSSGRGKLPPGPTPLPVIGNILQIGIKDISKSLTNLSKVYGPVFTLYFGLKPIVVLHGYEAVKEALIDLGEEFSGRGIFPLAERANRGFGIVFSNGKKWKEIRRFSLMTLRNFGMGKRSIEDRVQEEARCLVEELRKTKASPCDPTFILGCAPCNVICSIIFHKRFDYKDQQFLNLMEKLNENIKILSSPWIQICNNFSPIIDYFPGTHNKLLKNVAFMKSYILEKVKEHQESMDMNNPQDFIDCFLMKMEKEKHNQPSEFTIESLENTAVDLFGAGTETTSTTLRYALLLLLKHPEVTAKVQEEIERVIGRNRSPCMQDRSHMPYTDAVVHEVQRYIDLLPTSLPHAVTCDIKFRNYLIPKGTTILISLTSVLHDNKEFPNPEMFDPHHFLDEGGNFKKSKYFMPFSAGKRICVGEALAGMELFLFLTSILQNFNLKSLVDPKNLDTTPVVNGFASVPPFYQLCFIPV
Pyruvate kinase (Leishmania mexicana), sequence (Q27686 2-499 E452W): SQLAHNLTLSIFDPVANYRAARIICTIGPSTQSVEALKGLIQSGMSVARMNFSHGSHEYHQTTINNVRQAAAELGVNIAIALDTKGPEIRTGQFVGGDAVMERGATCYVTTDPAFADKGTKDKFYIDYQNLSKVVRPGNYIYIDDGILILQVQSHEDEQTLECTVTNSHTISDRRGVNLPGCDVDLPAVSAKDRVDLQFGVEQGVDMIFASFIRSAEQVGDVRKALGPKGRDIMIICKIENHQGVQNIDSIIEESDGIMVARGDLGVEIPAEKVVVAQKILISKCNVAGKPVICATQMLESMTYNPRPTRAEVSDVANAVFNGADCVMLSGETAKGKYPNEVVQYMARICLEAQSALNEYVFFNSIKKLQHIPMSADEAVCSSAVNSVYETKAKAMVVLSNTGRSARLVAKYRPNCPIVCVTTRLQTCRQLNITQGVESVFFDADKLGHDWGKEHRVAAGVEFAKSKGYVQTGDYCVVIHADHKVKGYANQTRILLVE
Cytochrome P450 1A2 (Homo sapiens), sequence (P05177 whole entry, looked up): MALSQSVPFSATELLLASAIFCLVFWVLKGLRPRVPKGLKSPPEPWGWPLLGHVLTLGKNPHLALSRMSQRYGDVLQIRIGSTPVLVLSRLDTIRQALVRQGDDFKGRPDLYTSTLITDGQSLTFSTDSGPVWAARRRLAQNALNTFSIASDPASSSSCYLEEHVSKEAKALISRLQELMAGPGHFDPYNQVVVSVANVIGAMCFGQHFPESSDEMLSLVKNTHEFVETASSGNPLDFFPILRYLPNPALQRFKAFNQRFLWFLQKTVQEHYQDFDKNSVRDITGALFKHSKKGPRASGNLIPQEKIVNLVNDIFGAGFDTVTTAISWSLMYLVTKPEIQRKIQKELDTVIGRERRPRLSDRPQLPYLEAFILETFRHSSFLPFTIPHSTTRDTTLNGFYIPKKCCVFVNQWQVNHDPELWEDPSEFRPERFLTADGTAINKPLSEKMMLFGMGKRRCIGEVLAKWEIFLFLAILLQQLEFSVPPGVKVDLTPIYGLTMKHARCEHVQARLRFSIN
Cytochrome P450 2D6 (Homo sapiens), sequence (P10635 whole entry, looked up): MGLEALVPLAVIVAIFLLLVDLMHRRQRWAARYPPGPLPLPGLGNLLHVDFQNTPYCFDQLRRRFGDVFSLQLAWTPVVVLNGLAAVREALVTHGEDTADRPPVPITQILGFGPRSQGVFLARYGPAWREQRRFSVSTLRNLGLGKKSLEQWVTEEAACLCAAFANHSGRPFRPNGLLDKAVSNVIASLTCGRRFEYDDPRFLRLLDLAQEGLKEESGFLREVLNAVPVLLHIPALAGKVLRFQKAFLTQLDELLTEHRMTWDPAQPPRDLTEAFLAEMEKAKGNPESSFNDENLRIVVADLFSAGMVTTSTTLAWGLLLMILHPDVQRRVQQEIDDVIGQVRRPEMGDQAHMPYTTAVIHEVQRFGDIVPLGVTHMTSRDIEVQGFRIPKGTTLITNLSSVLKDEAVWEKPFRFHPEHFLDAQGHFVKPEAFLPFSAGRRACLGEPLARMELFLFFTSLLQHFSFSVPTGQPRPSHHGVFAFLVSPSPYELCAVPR
Glucocorticoid receptor (Homo sapiens), sequence (P04150 whole entry, looked up): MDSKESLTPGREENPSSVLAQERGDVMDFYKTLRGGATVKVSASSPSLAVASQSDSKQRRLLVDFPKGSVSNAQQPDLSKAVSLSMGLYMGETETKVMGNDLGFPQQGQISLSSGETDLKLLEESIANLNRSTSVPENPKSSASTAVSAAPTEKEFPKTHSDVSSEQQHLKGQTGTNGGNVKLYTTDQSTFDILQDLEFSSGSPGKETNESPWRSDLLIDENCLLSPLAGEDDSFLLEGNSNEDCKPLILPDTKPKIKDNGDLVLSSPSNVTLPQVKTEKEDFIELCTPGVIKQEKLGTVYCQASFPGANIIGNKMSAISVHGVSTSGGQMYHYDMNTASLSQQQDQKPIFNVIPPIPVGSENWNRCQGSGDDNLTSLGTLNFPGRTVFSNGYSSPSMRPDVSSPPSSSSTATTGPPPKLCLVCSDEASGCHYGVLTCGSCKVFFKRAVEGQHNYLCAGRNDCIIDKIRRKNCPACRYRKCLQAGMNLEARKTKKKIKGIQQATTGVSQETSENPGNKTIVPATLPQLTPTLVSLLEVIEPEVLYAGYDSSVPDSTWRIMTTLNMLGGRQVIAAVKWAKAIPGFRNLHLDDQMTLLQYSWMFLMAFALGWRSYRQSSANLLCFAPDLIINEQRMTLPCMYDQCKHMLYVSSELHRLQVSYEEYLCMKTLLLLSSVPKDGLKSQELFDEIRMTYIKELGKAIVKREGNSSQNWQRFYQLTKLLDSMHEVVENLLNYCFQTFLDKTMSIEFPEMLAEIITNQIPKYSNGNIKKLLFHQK

As to `CC1(C)CC(=O)C([C@H]2C3=C(CC(C)(C)CC3=O)Oc3ccccc32)C(=O)C1`, the Potency result in [1], in experiment [4], in experiment [5], in experiment [6], in [7] and in experiment [8] was “inactive” throughout. Moreover, the Potency in [2] and in [3] was greater than 46 µM each time.

For the compound `C[C@@]1(C(=O)O)NCCc2cc(O)c(O)cc21`, the Potency result in experiment [1], in experiment [5] and in [7] was “inactive” throughout. Further, the Potency was greater than 46 µM in experiment [2], greater than 46 µM in experiment [3], 56.2 µM (active) in experiment [6] and 11.9 µM (active) in experiment [8].

With `CCC(C)(C)N=C(NC#N)Nc1cccnc1`, the Potency in experiment [1] is 12.6 µM (active); in experiment [2], greater than 46 µM; in experiment [3] it was greater than 46 µM; in [9] it was 5.01 µM (active). In addition, the Potency result in experiment [5], in [10], in experiment [6], in [7] and in experiment [8] was “inactive” in each case.

As to `CC(C)Oc1ccc2c(=O)c3cc(C(=O)O)ccc3oc2c1`, the Potency result in experiment [1], in [4], in [5], in experiment [7] and in experiment [8] was “inactive” in each case. For the same compound, the Potency in [2] and in experiment [3] was greater than 46 µM each time.

Take `CC(C)NC[C@@H](O)COc1ccccc1-n1cccc1`: the Potency in experiment [1] was 3.98 µM (active); in experiment [2], greater than 46 µM; in [3] it was greater than 46 µM. Further, the Potency entry in experiment [6], in experiment [7] and in experiment [8] was “inactive” in each case.

As for `COc1cccc(OC)c1OCCNC[C@@H]1COc2ccccc2O1`, the activity change, negative = inhibition in [11] (at 38 µM (top of the series)) was -5.1%. Besides, the Potency was 12.6 µM (active) and 25.1 µM (active) in experiment [1]; greater than 46 µM in experiment [2]; greater than 46 µM in experiment [3]; 2 µM (active) and 2.51 µM (active) in experiment [9]; 251 nM (active) in experiment [14]; 794 nM (active) in experiment [15]. Moreover, the activity, negative = inhibition in [12] (at 38 µM (top of the series)) was 9.55%. Besides, the Potency result in [4], in [10], in experiment [16], in experiment [7] and in experiment [8] was “inactive” each time. Also, the outcome in experiment [13] was inactive.

For `Cc1ccc(C(=O)Cn2c3c(sc2=N)CCCC3)cc1`, the Potency in experiment [1] is 1 µM (active); in experiment [2], greater than 46 µM; in experiment [3], greater than 46 µM; in experiment [9] it was 6.31 µM (active). For the same compound, the Potency entry in [4], in [5], in experiment [17], in experiment [10], in [14] and in [15] was “inactive” throughout. The Potency entry in [7] and in experiment [8] was “inactive” in each case.

On to `COc1ccccc1N1CCN(C[C@@H](O)COc2cccc3ccccc23)CC1`, for which the activity change, negative = inhibition in [11] (at 17.2 µM (top of the series)) is 4.94%; in experiment [11] (at 38 µM (top of the series)), 2.88%; in [18] (at 17.2 µM (top of the series)), -8.94%; in [18] (at 38 µM (top of the series)), -1.67%. The Potency was 20 µM (active) and 31.6 µM (active) in experiment [1]; > 46 µM and > 20.6 µM in experiment [2]; > 46 µM and > 20.6 µM in experiment [3]; 794 nM (active) and 316 nM (active) and 126 nM (active) in experiment [14]; 6.31 µM (active) and 7.94 µM (active) and 1.58 µM (active) in [15]. For the same compound, the activity, negative = inhibition in [12] (at 17.2 µM (top of the series)) was -4.93%. The Potency entry in experiment [4], in experiment [5], in experiment [17], in [10], in experiment [16] and in experiment [6] was “inactive” each time. The Potency result in experiment [7] and in experiment [8] was “inactive” throughout. Besides, the compound was called inactive in experiment [13].

With `NS(=O)(=O)c1cc2c(cc1Cl)N[C@@H]([C@@H]1C[C@@H]3C=C[C@H]1C3)NS2(=O)=O`, the activity change, negative = inhibition was -0.109% in experiment [11] (at 38 µM (top of the series)) and 4.22% in [18] (at 38 µM (top of the series)). For the same compound, the Potency result in experiment [1], in experiment [4], in experiment [5], in [16], in experiment [7] and in experiment [8] was “inactive” in each case. The Potency in [2] and in experiment [3] was greater than 46 µM in each case. For the same compound, the outcome in [13] was inactive.
